The campaign covered roughly 87,000 compounds. About 540 (0.62%) were called active. No rule for the calls is given here. Only a selection was taken, and actives are over-represented in it overall. Results with a measured potency or affinity are listed apart.

This assay is described as follows: inhibitors of MT1-MMP promoter transcription, cell-based, luciferase reporter, luminescence (AID 618).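 Also: actives suppress MT1-MMP promoter-driven transcription so potencies describe inhibitors.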 The settings on record: MT1-MMP promoter luciferase reporter cells. (In general: In a reporter assay the amount or activity of a reporter protein is the signal.)
Consider `O=C(CN1CCN(c2ccccn2)CC1)N1c2ccccc2Sc2ccc(C(F)(F)F)cc21`, for which the compound was called inactive.

For `COC(=O)N1[C@H](C)C=C[C@]1(Cc1ccccc1)C(=O)OC`, the call was inactive.

As to `Oc1ccccc1-c1cc(-c2ccc3c(c2)OCCO3)n[nH]1`, the result was active.

For `C=CCn1c(=O)c2ccccc2n2c(SCc3csc(-c4ccccc4)n3)nnc12`, the outcome was inactive.

In the case of `Cc1csc(=O)n1CC(=O)OCc1cccc2ccccc12`, the call was inactive.

For `COc1ccccc1C(=O)N1CCN(c2cccc(Cl)c2)CC1`, the result was inactive.

Take `COc1cccc(C2CC(=O)Nc3cc4c(cc32)OCCO4)c1OC(C)C` (centres undefined): the compound was classed as inactive.

In the case of `Cn1ncc(N=Cc2ccc([N+](=O)[O-])cc2)c1C(=O)N1CCOCC1`, the compound was classed as inactive.

Consider `CCC(=O)Nc1ccc2oc(-c3ccccc3Br)nc2c1`, for which the call was inactive.

Turning to `c1c2c(cc3sc(N4CCCCC4)nc13)OCCO2`, the compound was called active.

Turning to `O=S(=O)(NCc1ccc(Cl)cc1)c1cnc[nH]1`, the call was inactive.

With `COc1ccccc1NC(=O)CSc1nnc(-c2ccco2)o1`, the outcome was inactive.

For the compound `c1ccc(COc2ccc(OCCn3cncn3)cc2)cc1`, the result was inactive.

For the compound `COc1cccc(N2CCN(c3ncnc4c3[nH]c3ccccc34)CC2C)c1` (centres undefined), the result was inactive.

For `Cc1ccc(-c2nnc(-c3ccccc3)o2)cc1`, the result was inactive.

On to `CC1=CC(C)(C)N2C(=O)C3(C(C#N)=C(N)Oc4cc(C)oc(=O)c43)c3cc(C)cc1c32` (centres undefined), for which the outcome was inactive.

Turning to `CC(C)Cn1c(N)c(C(=O)COC(=O)c2cc(C(F)(F)F)nc3ccccc23)c(=O)n(C)c1=O`, the call was inactive.

With `C=CCc1cccc(/C=N/n2c(C)nnc2C)c1O`, the compound was classed as inactive.

As to `CCOc1ccc(Nc2cc(C)nc(-n3nc(C)cc3C)n2)cc1`, the result was inactive.

As for `CCCCS(=O)(=O)/C=C/[C@H]1[C@H](S(=O)(=O)CCCC)[C@H]2C=C[C@@H]1C2`, the call was inactive.

On to `CC1CCc2nc(NC(=O)c3ccco3)sc2C1` (centres undefined), for which the outcome was active.

On to `C=CCOC(=O)c1[nH]c2c(c1C)C(=O)CC(c1ccco1)C2` (centres undefined), for which the result was active.

On to `c1ccc(-c2ccc(-c3cn4c(n3)CCC4)cc2)cc1`, for which the result was inactive.

With `COCCn1c(C)cc(C2=NNC(=Nc3ccc(Cl)cc3Cl)SC2)c1C`, the outcome was inactive.

Turning to `Cc1nc2ccccc2c(=O)n1/N=C/c1ccc(N(C)C)cc1`, the call was inactive.

On to `CC1CCCCC1NC(=O)C1CCN(S(=O)(=O)N2CCC3(CC2)OCCO3)CC1` (centres undefined), for which the compound was classed as inactive.

Turning to `Oc1c(C(Nc2nc3ccccc3s2)c2ccco2)ccc2cccnc12` (centres undefined), the call was inactive.

Consider `Nc1ccc2oc(-c3cccs3)nc2c1`, for which the outcome was inactive.

Take `O=C(NCCN1CCN(Cc2ccccc2Cl)CC1)Nc1ccccc1`: the outcome was inactive.

Regarding `COc1ccc(-c2nnc(SCC(=O)N3c4ccccc4Sc4ccccc43)o2)cc1`, the result was inactive.

For `COc1ccc(-n2c(Cc3cccn3C)nnc2SCC(=O)Nc2cccc(NC(C)=O)c2)cc1`, the outcome was inactive.

Turning to `Cc1nc2cc(NC(=O)N3c4ccccc4CC3C)ccc2o1` (centres undefined), the call was inactive.

On to `Cc1ccc(Oc2cc(-n3nc(C)cc3C)ncn2)cc1`, for which the call was inactive.

Take `CCOC(=O)N1CCN(C(=O)c2ccc(CS(=O)(=O)c3ccc(OC)cc3)o2)CC1`: the outcome was inactive.

As to `COc1ccc2c(=O)c(-c3nc(C)cs3)coc2c1`, the compound was classed as active.

`N#Cc1nc(-c2ccc(OCc3ccc(Cl)cc3)cc2)oc1N1CCC(C(N)=O)CC1`: the result was inactive.

On to `CSCC[C@H](NC(=O)CCn1nnc2ccccc2c1=O)C(=O)O`, for which the compound was classed as inactive.

On to `CCOC(=O)CON1C(=O)c2ccccc2C1=O`, for which the result was inactive.

On to `CCC(=O)N1CCNC(=O)C1CC(=O)Nc1ccc(C)c(Cl)c1` (centres undefined), for which the result was inactive.

As for `Cc1c(NC(=O)c2cc(C(C)C)on2)c(=O)n(-c2ccccc2)n1C`, the call was inactive.

`Cc1nnc(NC(=O)CSc2nccn2-c2cccc(C)c2C)s1`: the compound was called active.

Consider `CCOc1ccc(-c2nc(-c3ccncc3)no2)cc1OCC`, for which the outcome was inactive.

On to `Cn1c(=O)c2c(nc(N3CCN(Cc4ccccc4)CC3)n2CCSc2ncccn2)n(C)c1=O`, for which the compound was classed as inactive.

Take `COc1cccc(-c2cn3nc(C)c(C)nc3n2)c1`: the compound was called inactive.

Take `CCCNC(=O)c1ccc(-c2nc3ccccc3s2)s1`: the compound was called inactive.

Turning to `O=C(Nc1nc2c(s1)CCCC2)c1ccc(Br)o1`, the outcome was inactive.

Regarding `Cc1cc(C(=O)Nc2nc3c(s2)CCCC3)no1`, the call was inactive.

Take `COc1ccccc1NC(=O)CSc1nccc(=O)[nH]1`: the result was inactive.

Consider `CCCCCCc1ccc(OCC(=O)O)cc1OCC(=O)O`, for which the call was inactive.

Take `O=C(CN1CCCCC1)N1c2ccccc2CCc2ccccc21`: the compound was classed as inactive.

As to `COc1cc(C)c(C(C)C)cc1S(=O)(=O)n1ccnc1`, the call was inactive.

As to `CC1CCCc2sc3nc(N4CCN(CCO)CC4)n4ncnc4c3c21` (centres undefined), the call was inactive.

As for `O=C(c1ccc(S(=O)(=O)Nc2ccccc2)cc1)N1CCOCC1`, the compound was called inactive.

For the compound `Cc1nc2ccccc2c(=O)n1C1CCCCCC1`, the call was inactive.

`Cc1cc(SCc2cc(=O)[nH]c3ccccc23)nc2ccccc12`: the call was inactive.

Consider `Cc1ccc(-c2csc3ncnc(NCCN4CCOCC4)c23)cc1`, for which the outcome was inactive.

Consider `CC(C)N(Cc1nc(-c2ccc(Cl)cc2)no1)C(=O)CN(C)S(=O)(=O)c1ccc(Cl)cc1`, for which the compound was called inactive.

`C=CCNC(=O)c1ccc2nccnc2c1`: the outcome was inactive.

For `COc1cc(C(N)=O)ccc1OCc1ccccc1`, the call was inactive.

As to `CCC(C)(C)n1nnnc1C(c1cc2ccc(OC)cc2[nH]c1=O)N1CCc2ccccc21` (centres undefined), the outcome was inactive.

Take `CCOC(=O)N1CCN(C(=O)Cn2cc3c(n2)CCCC3)CC1`: the call was inactive.

Regarding `CCCCC(=O)c1ccc(O)cc1O`, the outcome was inactive.

Take `CCOC(=O)N1CCC(NC(=O)c2ccc3c(c2)sc2nc(-c4cccc(OC)c4)cn23)CC1`: the outcome was inactive.

`Cc1cnc(NC(=O)c2cc3c(s2)CCCC3)s1`: the compound was classed as inactive.

In the case of `O=C(COc1ccccc1)Nc1nc2ccccc2[nH]1`, the compound was classed as inactive.

Take `S=c1sc2c(N3CCOCC3)ncnc2n1-c1ccccc1`: the outcome was inactive.

With `Cc1ccc(-c2nnn(CCC(=O)NC(C)(C)C)n2)cc1`, the compound was classed as inactive.

`COCCNC(=O)C(c1cccs1)N(Cc1cccs1)C(=O)Cn1nnc2ccccc21` (centres undefined): the outcome was inactive.

As for `O=C(Nc1nc2ccccc2[nH]1)c1ccccc1F`, the compound was classed as active.

Regarding `CC1NC(=O)NC1CCCCC(=O)O` (centres undefined), the compound was classed as inactive.

As for `Clc1cc(NCc2cccs2)ccc1N1CCOCC1`, the outcome was inactive.

On to `Nc1ccc2nc(-c3ccccn3)[nH]c2c1`, for which the compound was called inactive.

Turning to `COc1cc(OC)cc(C(=O)Nc2nc3ccccc3[nH]2)c1`, the result was inactive.

In the case of `O=C(/C=C/Nc1cccc([N+](=O)[O-])c1)c1cccs1`, the compound was classed as inactive.

Turning to `CCOc1ccccc1C1CC(=O)Nc2cc3c(cc21)OCCO3` (centres undefined), the result was inactive.

Regarding `Nc1nonc1C(=O)NCCNCc1cc(Br)ccc1OCc1ccc(F)cc1`, the outcome was inactive.

In the case of `Cc1ccc(C2/C(=C(\O)c3ccc4c(c3)OCCO4)C(=O)C(=O)N2CCCN(C)C)o1` (centres undefined), the compound was classed as inactive.

In the case of `c1ccc(Cn2c(-c3cncs3)nc3ccccc32)cc1`, the compound was classed as inactive.

For the compound `c1cnc(N2CC[N+]3(CCCC3)CC2)nc1`, the compound was classed as inactive.

With `COc1ccc(CNc2ccccc2SC)cc1OC`, the result was inactive.

Turning to `COc1ccc(Cn2nnnc2C(c2ccc(N(C)C)cc2)N2CCC(C)CC2)cc1` (centres undefined), the call was inactive.

For the compound `CN1CCN(CCCN2c3ccccc3Sc3ccc(Cl)cc32)CC1`, the call was inactive.

`O=C(Nc1ccc2c(c1)OCO2)N1CCN(S(=O)(=O)c2ccc(Cl)cc2)CC1`: the call was inactive.

For the compound `COc1cccc(-n2nnnc2SCC(=O)Nc2cccc(C)n2)c1`, the compound was classed as inactive.

For `CN=c1scc(C)n1/N=C/c1ccc(O)cc1`, the call was inactive.

`CN(C)c1ccc(N/C=C/C(=O)c2ccc(F)cc2)cc1`: the result was active.

Regarding `Cc1oc2c(c1C(=O)Nc1cccc(C(=O)O)c1)CCCC2`, the compound was called inactive.

For `CCCCOc1ccc(CN2CCC(O)CC2)cc1`, the compound was classed as inactive.

For the compound `Cc1ccc2nc(-c3ccccc3)cn2c1`, the compound was classed as active.

As for `COCCCNC(=O)CCc1nc2cccnc2n1Cc1ccccc1`, the outcome was inactive.

As to `CC(=O)N=c1sc2ccccc2n1C`, the compound was classed as inactive.

Consider `COc1ccccc1/C=N/NC(=O)C1=NNC(c2ccccc2)(c2ccccc2)C1`, for which the compound was called inactive.

As for `CN(C(=O)c1ccco1)c1nc(CC(=O)Nc2ccccc2)cs1`, the compound was called inactive.

On to `Oc1ccc(/C=C/c2cc(O)cc(O)c2)cc1`, for which the outcome was active.

For `COc1ccc(CCn2c(N3CCN(C)CC3)nc3c2c(=O)[nH]c(=O)n3C)cc1`, the compound was classed as inactive.

Regarding `CN(C)c1ncc(C2=C(Cl)C(=O)C(N3CCCC3)=C(Cl)C2=O)s1`, the call was inactive.

Regarding `Cc1nn2c(CN(C(=O)c3ccco3)c3ccccc3)nnc2c2ccccc12`, the result was inactive.

Consider `CCOC(=O)CS(=O)(=O)c1nc(-c2ccccc2)cc(C(F)(F)F)n1`, for which the outcome was inactive.

Take `COC(=O)c1ccc(OC(=O)c2ccc(OCc3c(C)noc3C)c(OC)c2)cc1`: the call was inactive.

As to `CCOC(=O)Cn1cc(C(=O)OC)c2ccccc21`, the compound was called inactive.

For `CCOc1cc(N2CCOCC2)c(OCC)cc1NS(=O)(=O)c1ccc(Cl)s1`, the outcome was active.

In the case of `O=C(O)C1=C(C(=O)N2CCN(C(=O)c3ccco3)CC2)CCCC1`, the result was inactive.

On to `O=[N+]([O-])/C(C(Cl)=C(Cl)Cl)=C(\Nc1ccc(F)cc1)n1cncn1`, for which the compound was called inactive.

Consider `CCc1nnc(NC(=O)c2cc3c(s2)CCCCC3)s1`, for which the compound was called inactive.

On to `COc1ccc2nc(-c3ccccc3)[nH]c2c1`, for which the result was active.

On to `CCOC(=O)c1nn(-c2ccc3c(c2)CCN3C(C)=O)cc1O`, for which the result was active.

Consider `CCCCS(=O)(=O)/C=C\C1C2C=CC(C2)C1S(=O)(=O)CCCC` (centres undefined), for which the call was inactive.

On to `CC[C@]1(O)CC2CN(CCc3c([nH]c4ccccc34)[C@@](C(=O)OC)(c3cc4c(cc3OC)N(C=O)[C@H]3[C@@](O)(C(=O)OC)[C@H](OC(C)=O)[C@]5(CC)C=CCN6CC[C@]43[C@@H]65)C2)C1` (some centres undefined), for which the result was active.

Regarding `c1ccc(-n2ncc3c(N4CCN(c5ccccn5)CC4)nc(N4CCCCC4)nc32)cc1`, the result was inactive.

Turning to `O=C(CSCc1c(Cl)cccc1Cl)Nc1nccs1`, the compound was classed as inactive.

For the compound `CN(C)CC(C(=O)c1ccccc1)c1ccccc1` (centres undefined), the compound was classed as active.

Regarding `CCOCCOC(=O)c1[nH]c2c(c1C)C(=O)CC(c1ccc(N(C)C)cc1)C2` (centres undefined), the result was inactive.

`COC(=O)Cc1ccc(NC(=O)c2ccc(Br)o2)cc1`: the compound was classed as inactive.

Take `O=C(NCCCO)C12CC3CC(CC(C3)C1)C2`: the compound was classed as inactive.

Source of the values: PubChem BioAssay AID618 (Sanford-Burnham Center for Chemical Genomics, 2007).
